Experimental data taken from PubChem BioAssay AID2685 (National Center for Advancing Translational Sciences (NCATS), 2010).
Out of some 320,000 compounds screened, about 2,100 (0.66%) were called active. Inconclusive results (about 53%) are left out. The sample holds actives, similar compounds and a random draw of the others, so the mix is not that of the screen. The call rests on the fitted dose curve; in most records, active means well fitted inhibition curve with a large enough effect in the signal ratio, with a control signal flat (not every such curve was filed as active); inconclusive means small, poorly fitted or top-dose-only effect, or effect the other way, or a change in a side signal; inactive means flat fitted curve, though single readings scatter; the % refers to the signal ratio.

experiment: qHTS Assay for Lipid Storage Modulators in Drosophila S3 Cells; conditions: BODIPY lipid droplet fluorescence, 18-24 h, cells fed with added oleic acid; cell number change: measured here: cell count max response; series mostly up to 46.1 µM; lipid storage change, negative = inhibition: at the top concentration;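 on cell number change: cells counted by Cell Tracker Red CMTPX staining in the red channel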; on lipid storage change, negative = inhibition: on the % scale 0 is the no-effect control and ±100 the full control effect
How it was run: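 Drosophila S3 cells loaded with oleic acid (400 uM, as added) and compounds at several concentrations; lipid droplets imaged by 488-nm laser-scanning cytometry, 500–530 nm intensity and object ratio to cell channel. Percent activity normalized to 20 uM Triacsin C.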
Potency means the concentration at half of the fitted maximal effect.

| SMILES | lipid storage change, negative = inhibition | cell number change | outcome | Potency |
| --- | --- | --- | --- | --- |
| O=S(=O)(NCC(c1ccccc1)N1CCC(O)CC1)c1ccc(Cl)cc1 (stereo unspecified) |  |  | inactive |  |
| CC(=O)Nc1ccc(S(=O)(=O)Nc2nc3ccc(C)cc3s2)cc1 | 8.73% (inactive) | 6.47% |  |  |
| CCN1CCCC(OC(=O)Nc2ccccc2)C1 (stereo unspecified) | -11.5% (inactive) | -14.2% |  |  |
| Cc1cccc(NC(=O)C(c2ccccc2Cl)N2CCOCC2)c1 (stereo unspecified) | 2.74% (inactive) | 14.2% |  |  |
| O=C(NC1CCN(C(=O)Nc2ccc(F)cc2)CC1)c1ccccc1F |  |  |  | 6.51 µM (active) |
| CCC(=O)Oc1ccc2c(=O)c(-c3ccc4ccccc4n3)c(CC)oc2c1C | 6.65% (inactive) | 1.88% |  |  |
| CC(C)(C)c1csc(Sc2ncccc2[N+](=O)[O-])n1 |  | -11.2% | inactive |  |
| O=C(Nc1cccc(C(F)(F)F)c1)c1sc(Cl)nc1C(F)(F)F |  | -10.2% |  | 10.3 µM (active) |
| CCCN1CCc2c(sc(NC(=O)c3ccc(S(=O)(=O)N4CCN(C(=O)OCC)CC4)cc3)c2C(N)=O)C1 | -19.6% (inactive) | -7.97% |  |  |
| CC(Oc1ccc(Br)cc1)C(=O)Nc1ccc(N2CCOCC2)cc1N1CCOCC1 (stereo unspecified) | 8.89% (inactive) | -0.694% |  |  |
| O=C(CN1C(=O)/C(=C/c2ccccc2F)SC1=S)NC1C=CS(=O)(=O)C1 (stereo unspecified) |  | -4.2% |  | 16.4 µM (active) |
| COC(=O)c1cccc(NC(=O)NC(=O)c2ccccc2Cl)c1 | -0.414% (inactive) | -8.19% |  |  |
| CCOC(=O)c1cc(-c2ccccc2)n(Cc2cc(CC)no2)n1 |  | -3.23% |  | 18.4 µM (active) |
| COCCNC(=O)C(=O)NCCN1CCOCC1 | -0.917% (inactive) | -14.6% |  |  |
| O=C(NCCC1CCCCN1S(=O)(=O)c1ccc(F)cc1)C(=O)NC1CC1 (stereo unspecified) | 12.8% (inactive) |  |  |  |
| Cc1ccc(C(C)C)c(OCCCN2CCc3ccccc3C2)c1 |  | -26.9% |  | 14.6 µM (active) |
| C[C@H](NC(=O)[C@H]1N2C(=O)c3ccccc3C2SC1(C)C)C(=O)N1CCCCC1 (stereo partly specified) |  | -4.2% |  | 23.1 µM (active) |
| COC(CNC(=O)c1ccc(N2CCC3(CC2)OCCO3)c([N+](=O)[O-])c1)OC | -23.4% (inactive) | -9.81% |  |  |
| CCOc1ccc(N(CC(=O)Nc2ccc(C)cc2)S(=O)(=O)c2c(C)[nH]c(=O)[nH]c2=O)cc1 |  | -18.6% | inactive |  |
| CC(=O)Nc1ccc(S(=O)(=O)N2CCCN(S(=O)(=O)c3ccc(C)cc3)CC2)cc1 | -13.6% (inactive) | -14.2% |  |  |
| COc1ccc(CNC(=O)CCNS(=O)(=O)c2ccc3c(c2)oc(=O)n3C)cc1 |  |  | inactive |  |
| O=C(Nc1cccc(C(F)(F)F)c1)c1cc(-c2ccco2)on1 |  | 7.92% | inactive |  |
| O=C(COc1nsnc1N1CCOCC1)Nc1ccc(Cl)cc1 | -10.2% (inactive) | -7.64% |  |  |
| CNC(=O)CN(C)S(=O)(=O)c1ccc(F)cc1 |  |  |  | 20.6 µM (active) |
| Cc1ccc(NC2OC(CO)C(O)C(O)C2O)cc1 (stereo unspecified) |  | -12.8% | inactive |  |

| SMILES | lipid storage change, negative = inhibition | cell number change | outcome | Potency |
| --- | --- | --- | --- | --- |
| Cc1cc(C)c(OCC(O)CNC(C)(C)C)c(C)c1 (stereo unspecified) |  | 1.51% | inactive |  |
| CCOC(=O)c1sc(NC(=O)c2ccccc2OCC)nc1C | 5.11% (inactive) | 6.73% |  |  |
| CN1CCN(c2nc(-c3cccnc3)nc3scc(-c4ccccc4)c23)CC1 |  |  | inactive |  |
| c1ccc(N2CCN(c3ncccn3)CC2)cc1 | -29.3% (inactive) | -7.61% |  |  |
| CCN1C(=O)[C@@H]2[C@@H](c3ccc(-c4ccc5c(c4)OCO5)c(OC)c3)N3CCC[C@@]3(C(=O)OC)[C@@H]2C1=O | 5.27% (inactive) | -1.65% |  |  |
| CCCn1c(NC(=O)c2ccc(C)cc2)nc2ccccc21 |  |  | inactive |  |
| Cc1ccc(S(=O)(=O)N2CCOCC2)cc1NC(=O)COC(=O)CCC(=O)c1ccc(F)cc1 | 17% (inactive) | 14.2% |  |  |
| CC(=O)c1ccc(N2CCN(C(=O)C(=O)c3cn(CC(=O)N4CCCCCC4)c4ccccc34)CC2)cc1 |  | -13.1% |  | 16.4 µM (active) |
| COc1ccccc1OCC(=O)Nc1ccc(NC(=O)COc2ccccc2OC)cc1 | -14.2% (inactive) | -9.29% |  |  |
| O=C(O)C1CC=CCC1C(=O)Nc1cccc(F)c1 (stereo unspecified) |  |  | inactive |  |
| COC(=O)COc1ccc(S(=O)(=O)Nc2ccc(NC(C)=O)cc2)cc1 |  | -0.0647% |  | 3.66 µM (active) |
| COc1ccc(CC(=O)OCC(=O)N2N=C(c3ccccc3)CC2c2ccc(OC)cc2)cc1 (stereo unspecified) | 6.9% (inactive) | 9.3% |  |  |
| Cc1ccc(S(=O)(=O)Cc2nnnn2-c2ccccc2)cc1 | -12% (inactive) | -3.66% |  |  |
| Cc1c(C(=O)NCC2CCCO2)oc2ccc(S(=O)(=O)N3CCCC3)cc12 (stereo unspecified) | -9.13% (inactive) | -3.78% |  |  |
| COc1ccc(C(=O)NN)cc1 | 1.51% (inactive) | 15% |  |  |
| Cc1cccc(C)c1NC(=O)Cn1c(=O)n(CCCC(=O)NC2CCN(Cc3ccccc3)CC2)c(=O)c2ccccc21 |  | -10.3% |  | 4.11 µM (active) |
| CCNC(=S)N1CCN=C1Nc1nc(C)cc(C)n1 | -14.2% (inactive) | 8.32% |  |  |
| CC(C)(C)NC(=O)/C=C/c1cccc(C(F)(F)F)c1 | 23.9% (inactive) | -3.06% |  |  |
| CC(c1ccccn1)N(CCN(C)C)C(=S)Nc1cccc(F)c1 (stereo unspecified) |  |  | inactive |  |
| CCOC(=O)CNC(=O)N1CCCC(CNS(=O)(=O)c2cccs2)C1 (stereo unspecified) |  | 11.3% | inactive |  |
| CN(C)S(=O)(=O)c1ccc(NC(=O)C2CC(=O)N(Cc3ccccc3)C2)cc1 (stereo unspecified) | 0.189% (inactive) | -10.9% |  |  |
| CC(=O)N1CCc2cc(Br)cc(S(=O)(=O)N3CCCCC3)c21 |  | -26.2% | inactive |  |
| COc1ccc(S(=O)(=O)Nc2c(C(=O)O)[nH]c3ccccc23)cc1OC | 25.4% (inactive) | 2.12% |  |  |
| O=C(NCc1cccnc1)C1CCN(c2ccc(S(=O)(=O)N3CCOCC3)cc2Cl)CC1 | -21.4% (inactive) | 0.843% |  |  |
| Cc1nn(C)cc1-c1csc(N)n1 |  | 19% | inactive |  |
